# Measured values from PubChem BioAssay (NCATS).
# Records with an inconclusive call do not appear. Entries that show only a call come without a potency. The source made the active and inactive calls. Calls follow the shape of the dose curve; as a rule, active = well fitted curve in the direction sought with a large enough effect; inconclusive = small, poorly fitted or top-dose-only effect, or another doubt; inactive = no such curve, though single readings can be large; an effect the other way counts as inactive or inconclusive.
# Columns and labels:
# Furin (Homo sapiens) = Furin (Homo sapiens) (UniProt P09958); assay: Furin counterscreen qHTS for Zika virus inhibitors (AID 1347149); also: nearly all actives have a fitted effect of over 70% in size; also: potency is read from the fitted curve at half-maximal effect
# Furin (Homo sapiens), sequence (P09958 whole entry, looked up): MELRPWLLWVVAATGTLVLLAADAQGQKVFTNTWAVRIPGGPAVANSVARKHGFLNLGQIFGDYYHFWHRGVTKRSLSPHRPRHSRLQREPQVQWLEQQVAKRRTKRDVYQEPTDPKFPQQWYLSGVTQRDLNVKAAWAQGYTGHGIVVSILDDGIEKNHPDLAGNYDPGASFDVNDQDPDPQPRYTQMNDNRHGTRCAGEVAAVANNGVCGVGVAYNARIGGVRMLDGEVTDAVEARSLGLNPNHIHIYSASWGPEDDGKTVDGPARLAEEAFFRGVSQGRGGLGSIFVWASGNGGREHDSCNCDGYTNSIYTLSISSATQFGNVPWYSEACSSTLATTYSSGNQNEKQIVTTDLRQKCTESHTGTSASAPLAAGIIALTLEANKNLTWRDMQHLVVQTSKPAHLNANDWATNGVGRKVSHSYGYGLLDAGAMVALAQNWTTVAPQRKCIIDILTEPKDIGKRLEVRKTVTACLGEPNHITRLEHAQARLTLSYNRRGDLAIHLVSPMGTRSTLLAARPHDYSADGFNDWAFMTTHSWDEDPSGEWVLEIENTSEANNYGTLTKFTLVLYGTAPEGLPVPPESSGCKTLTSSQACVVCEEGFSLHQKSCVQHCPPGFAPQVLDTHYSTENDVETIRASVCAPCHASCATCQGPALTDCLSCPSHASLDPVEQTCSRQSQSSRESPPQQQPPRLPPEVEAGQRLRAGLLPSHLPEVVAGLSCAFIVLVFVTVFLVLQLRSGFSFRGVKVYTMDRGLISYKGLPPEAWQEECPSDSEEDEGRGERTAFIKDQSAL
# Summary of the method: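 Fluorogenic cleavage of BOC-RVRR-AMC (2 microM final, Km ~15 µM) was monitored (ex 340, em 450 nm) at 37C after 15 min RT preincubation of 5 nM furin with compounds in HEPES pH 7.0 buffer with CaCl2 and Triton X-100. Percent inhibition was fitted to a 4-parameter Hill curve.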
# [1] = system: Zika virus NS2B-NS3 protease (unlinked); assay: Optimization of GU AMC qHTS for Zika virus inhibitors: Unlinked NS2B-NS3 protease assay (AID 1347151); also: series mostly up to about 52 µM; nearly all actives have a fitted effect of over 80% in size
# Summary of the method: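 Noncovalent complex of NS2B hydrophilic domain and NS3 protease domain, 25 nM final, in 10 mM Tris-HCl pH 8.0, 0.01% Tween 20. AMC fluorescence change over 15 min at room temperature was fitted to a 4-parameter Hill equation.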
# [2] = Vero cells viability qHTS for Zika virus inhibitors (AID 1347167)
# Summary of the method: (§1)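 Cells seeded at 2.5 x 10^5 cells/mL in DMEM with 4% FBS and attached overnight at 37 degrees C, then exposed to compound for 24 to 48 hours. Viability read as ATP content by CellTiter Glo luminescence.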
# [3] = HepG2 cells viability qHTS for Zika virus inhibitors (AID 1347168)
# Summary of the method: as §1
# [4] = Tertiary RLuc qRT-PCR qHTS assay for Zika virus inhibitors (AID 1347169); also: nearly all actives have a fitted effect of over 55% in size; also: potency is read from the fitted curve at half-maximal effect
# Summary of the method: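 Vero cells (1,000 per well) plated overnight at 37 degrees C, treated with compound in DMSO, then infected with recombinant ZIKV-RLuc (Cambodian) at MOI 1-2 for 48-72 hrs. Live-cell Renilla luciferase substrate added; luminescence read after 1-1.5 hrs.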
# [5] = system: Zika virus NS2B-NS3 protease (linked construct); assay: Confirmatory screen NINDS AMC qHTS for Zika virus inhibitors (AID 1347152); also: nearly all actives have a fitted effect of over 70% in size; also: potency is read from the fitted curve at half-maximal effect
# Summary of the method: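 Purified NS2B-NS3 protease with NS2B hydrophilic domain linked to NS3 protease domain by flexible linker, 1 nM final in 10 mM Tris-HCl pH 8.0, 0.01% Tween 20. Compounds preincubated 15 min, room temperature; Bz-Nle-KRR-AMC 10 microM (Km 18.3 µM); 15-min fluorescence change, 4-parameter Hill fit.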
# [6] = system: Zika virus NS2B-NS3 protease (unlinked complex); assay: Confirmatory screen GU AMC qHTS for Zika virus inhibitors (AID 1347153); also: nearly all actives have a fitted effect of over 70% in size
# Summary of the method: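 Noncovalent NS2B hydrophilic domain/NS3 protease complex (25 nM) in 10 mM Tris-HCl pH 8.0, 0.01% Tween 20 was preincubated 15 min at room temperature with compounds. Then 10 µM AMC substrate (Km 18.3 µM) was added; fluorescence was read over 15 min and fitted to a 4-parameter Hill equation.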
# [7] = ZIKV-mCherry secondary qHTS for Zika virus inhibitors (AID 1347158); also: top concentration of the series differs between compounds
# Summary of the method: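 After overnight seeding at 37 °C, Vero cells receive compound and then ZIKV-mCherry (MOI 1). Following 48-72 h infection, cells are fixed, counterstained with Hoechst, and imaged; percent infected cells is derived from an mCherry intensity cut-off of 450 RFU.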
# [8] = system: Zika virus NS2B-NS3 protease (linked); assay: 384 well plate NINDS AMC confirmatory qHTS for Zika virus inhibitors (AID 1347163); also: nearly all actives have a fitted effect of over 50% in size; also: potency is read from the fitted curve at half-maximal effect
# Summary of the method: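 Linked protease 5/30/60 nM final; cpds up to 1 mM final, ~15 min preinc. Substrate Ac-VKTGKR-AMC 30 microM final. RT, dark, 25 min; FI ex 355/em 460; normalized to no-enzyme/no-inhibitor ctrls.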
# [9] = system: Zika virus NS2B-NS3 protease (linked construct); assay: 384 well plate NINDS Rhodamine confirmatory qHTS for Zika virus inhibitors (AID 1347164);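 also: fluorescence from protease cleavage of Ac-LKRR-rhodamine 110 substrate; potency is read from the fitted curve at half-maximal effect; nearly all actives have a fitted effect of over 65% in size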
# Summary of the method: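 Linked protease at a final 5 nM, 30 nM or 60 nM was preincubated ~15 min with compounds, then given 10 microM Ac-LKRR-Rhodamine 110. Fluorescence (ex 485/em 538 nm) after 25 min in the dark at room temperature.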
# [10] = system: Zika virus NS2B-NS3 protease; assay: Primary screen GU AMC qHTS for Zika virus inhibitors (AID 1347154); also: potency is read from the fitted curve at half-maximal effect; nearly all actives have a fitted effect of over 70% in size
# Summary of the method: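 Unlinked Zika NS2B hydrophilic domain–NS3 protease complex at 25 nM in 10 mM Tris-HCl pH 8.0, 0.01% Tween 20, with an AMC peptide substrate. Fluorescence change (340/450 nm) over 15 min at room temperature, normalized to controls, fitted to 4-parameter Hill.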
# [11] = Primary qHTS for small molecule stabilizers of the endoplasmic reticulum resident proteome: Secreted ER Calcium Modulated Protein (SERCaMP) assay (AID 1508630)
# Summary of the method: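 GLuc-SERCaMP-expressing SH-SY5Y cells, pretreated 16 h with compound, are challenged with thapsigargin to empty ER calcium stores; after 4 h, coelenterazine is added directly to the medium and luminescence is imaged.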
smiles,measurement,setting,value
CCOc1ccc(C2C(=O)N(C3CCCCC3)CC(=O)N2Cc2ccc(F)cc2)cc1OC (stereo not drawn),Potency,Furin (Homo sapiens),inactive
same,Potency,[1],inactive
same,Potency,[2],inactive
same,Potency,[3],inactive
same,Potency,[4],8.29 µM (active)
Cc1ncccc1OCC1CN(Cc2cccc(C(F)(F)F)c2)C(=O)c2c(ccnc2-c2ccc(OCC(=O)O)cc2)O1 (stereo not drawn),Potency,Furin (Homo sapiens),inactive
same,Potency,[5],inactive
same,Potency,[6],inactive
same,Potency,[4],inactive
O=C(Nc1ccc(Oc2ccccc2)cc1)O[C@@H]1CO[C@H]2[C@@H]1OC[C@@H]2NS(=O)(=O)c1ccc(Cl)cc1,Potency,Furin (Homo sapiens),inactive
same,Potency,[5],inactive
same,Potency,[6],inactive
CC(=O)C(N=Nc1ccc(S(=O)(=O)Nc2ccccn2)cc1)C(=O)Nc1ccc(Cl)cc1 (stereo not drawn),Potency,Furin (Homo sapiens),inactive
same,Potency,[5],44.7 µM (active)
same,Potency,[7],inactive
same,Potency,[8],22.4 µM (active)
same,Potency,[9],25.1 µM (active)
same,Potency,[4],inactive
Cc1ccc2c(=O)c3ccccc3n(CCCN)c2c1C,Potency,Furin (Homo sapiens),24.1 µM (active)
same,Potency,[6],inactive
same,Potency,[10],21.2 µM (active)
same,Potency,[2],inactive
same,Potency,[11],inactive
O=C(O)c1cccc(-c2ccc(OC(F)(F)F)cc2)c1,Potency,Furin (Homo sapiens),inactive
same,Potency,[5],inactive
same,Potency,[7],inactive
same,Potency,[8],inactive
same,Potency,[4],inactive
